Cycloheximide cs: affects cycloheximide protein synthesis inhibition readout, counter-screen; cell reporter, cycloheximide protein synthesis inhibition counterscreen; max response, %; hit rate 12% among 300,000; in the data active = max response mostly above about 13%, no sharp cut-off; inactive = mostly below about 14%; also: read at 38.3 µM for the half of the compounds with a filed dose
RE007 growth inh: less growth of the S. pombe RE007 Vpr strain | S. pombe RE007 Vpr strain, BacTiter-Glo ATP luminescence, 24 h | AID 651644 | hit rate 0.21% among 360,000 | Potency, µM (doses to about 92.2 µM), hits mostly inhibitors; active = well fitted falling curve with a large enough effect; inconclusive = small, poorly fitted or top-dose-only effect; inactive = no such curve, though single readings can be large or run the other way; also: nearly all actives have a fitted effect of over 50% in size
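Fission yeast strain RE007, carrying one chromosomally integrated HIV-1 vpr copy, was seeded at OD 0.01 in PMG+AL medium with 23 nL pinned compound. After 24 h at 30 °C and 99% humidity, viability was read by BacTiter-Glo luminescence.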
LmPK inh: inhibitors of Leishmania mexicana pyruvate kinase | Q27686 | purified LmPK, Kinase-Glo ATP luminescence, 1 h | Potency, µM (series often up to 57.5 µM), actives largely listed as inhibitors | hit rate 0.37% among 290,000 | AID 1721
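qHTS format; LmPK 0.1 nM; substrates PEP 0.5 mM and ADP 0.1 mM. One-hour room-temperature incubation, then coupled luciferase luminescence; 0.5 nM enzyme wells mark activation.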
Shiga inhibitor: inhibitors of Shiga toxin in Vero cells; inhibition, % at 38.7 µM; Vero cells, Shiga toxin protein synthesis inhibition reporter; hit rate 9.2% among 290,000; AID 2315; in the data active = inhibition mostly above about 28%, no sharp cut-off; inactive = mostly below about 43%
TbPYK inhibitor: inhibitors of Trypanosoma brucei pyruvate kinase; TbPYK enzyme, Kinase-Glo Plus ATP luminescence, 45 min; Potency, µM (highest dose often 76.8 µM), actives largely listed as inhibitors; hit rate 0.12% among 410,000; AID 624173; also: nearly all actives have a fitted effect of over 50% in size
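Readout: single end-point luminescence (Kinase-Glo Plus, 10 min). Reaction conditions were TbPYK/substrate plus 130 uM ADP, 45 min at RT, pH 7.2 TEA buffer. No-enzyme wells served as controls, and data were normalized before concentration-response fitting.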
FBPA Giardia inh: Giardia lamblia aldolase inhibition; AID 2451; purified Giardia FBPA; hit rate 0.71% among 290,000; Potency, µM (doses to about 59.6 µM), hits mostly inhibitors; also: nearly all actives have a fitted effect of over 55% in size
Target sequence (A8B2U2 whole entry, looked up): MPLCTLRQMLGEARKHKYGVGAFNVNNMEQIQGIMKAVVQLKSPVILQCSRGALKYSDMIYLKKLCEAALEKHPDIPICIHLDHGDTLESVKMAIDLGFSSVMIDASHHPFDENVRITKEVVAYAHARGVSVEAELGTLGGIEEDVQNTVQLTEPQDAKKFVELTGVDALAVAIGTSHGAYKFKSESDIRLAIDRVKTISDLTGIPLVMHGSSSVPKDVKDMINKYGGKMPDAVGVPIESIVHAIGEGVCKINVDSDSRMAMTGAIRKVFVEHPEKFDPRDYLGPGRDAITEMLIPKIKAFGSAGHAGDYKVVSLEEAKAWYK
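40 nM FBPA preincubated 10 min at RT with compound (up to 57.5 uM final), then substrate plus GAPDH/TPI/NAD/arsenate coupling and diaphorase/resazurin added. Fluorescence read after 20 min at RT, 525/598 nm.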
Each line names hits and unclear results; the compound was inactive in the other large screens. Shown is part of a subset that was picked to be rich in hits. Unless noted, calls follow the shape of the dose curve; as a rule, active = well fitted curve in the direction sought with a large enough effect; inconclusive = small, poorly fitted or top-dose-only effect, or another doubt; inactive = no such curve, though single readings can be large; an effect the other way counts as inactive or inconclusive.

O=c1oc(Cc2ccccc2)nc2ccccc12	Cycloheximide cs 13.7
Clc1ccc(OCCCCCN2CCCC2)c(Br)c1	none
CCC1Oc2nc(SC)nnc2-c2ccccc2N1C(=O)c1ccccc1 (configuration not stated)	Cycloheximide cs 16
NCCC1CCCC(CCN)N1 (configuration not stated)	none (no result: Cycloheximide cs, LmPK inh, Shiga inhibitor)
Cc1nc2cc(-c3ccc(Br)cc3)[nH]n2c(=O)c1Cl	FBPA Giardia inh inconclusive
CCOc1ccccc1CN(CCc1ccc2c(c1)OCO2)Cc1cccc(OC)c1OC	none (no result: Cycloheximide cs, RE007 growth inh, LmPK inh, Shiga inhibitor, FBPA Giardia inh)
COc1cc(/C=C2\SC(=S)N(NC(=O)c3ccccc3OC)C2=O)ccc1O	Cycloheximide cs 17
COc1ccc(-n2cc(C(=O)c3ccccc3O)cn2)cc1	RE007 growth inh inconclusive
C/C(=N\NC(=O)c1ccco1)c1ccc(-c2ccccc2)cc1	Cycloheximide cs 23, Shiga inhibitor 108
O=C(Nc1ccc(C#Cc2ccccc2)cc1)C1CC1	Cycloheximide cs 44, Shiga inhibitor 51
CC(C)(C)c1ccc(C(=O)Nc2ccc(NC(=O)c3ccco3)cc2)cc1	none
CC(C)(C)C(=O)NC(=S)Nc1sc2c(c1C(N)=O)CCC2	Cycloheximide cs 22
CCN(CC)S(=O)(=O)c1ccc(OC)c(NC(=O)Cc2cccs2)c1	Cycloheximide cs 32
O=C(CSc1nc(-c2ccccc2)cc(=O)[nH]1)N1CCc2ccccc21	TbPYK inhibitor inconclusive
O=C(Nc1nc(-c2cccs2)cs1)c1cc2ccccc2oc1=O	none (no result: RE007 growth inh, TbPYK inhibitor)
COc1ccc(Cc2nnc(NC(=O)Nc3ccc(C)cc3)s2)cc1OC	Cycloheximide cs 15, Shiga inhibitor 43
